Whole data set: some 8,300 sequences, median “log2 fold change of degron read counts, EGFP-low vs EGFP+ sorted cells (limma voom), compound-induced degradation” near -1.1, cut for the highest 2% near 3.2. This excerpt belongs to a sample that is enriched for the highest values.
T1: CRBN, Q96SW2
T1 chain: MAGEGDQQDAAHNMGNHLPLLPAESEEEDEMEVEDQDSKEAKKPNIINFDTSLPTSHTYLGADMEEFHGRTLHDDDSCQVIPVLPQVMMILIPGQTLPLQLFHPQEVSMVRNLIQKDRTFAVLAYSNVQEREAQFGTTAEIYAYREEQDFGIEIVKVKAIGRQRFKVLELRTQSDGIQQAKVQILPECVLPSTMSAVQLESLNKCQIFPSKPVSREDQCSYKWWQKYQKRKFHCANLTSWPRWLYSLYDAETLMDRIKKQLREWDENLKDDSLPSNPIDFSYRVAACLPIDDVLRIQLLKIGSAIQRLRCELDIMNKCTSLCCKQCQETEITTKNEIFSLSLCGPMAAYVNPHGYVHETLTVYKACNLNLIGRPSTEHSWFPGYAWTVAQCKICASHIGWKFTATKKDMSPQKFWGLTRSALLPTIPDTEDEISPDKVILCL


Biological target: T1, CRBN, Q96SW2
Assay: log2 fold change of degron read counts, EGFP-low vs EGFP+ sorted cells (limma voom), compound-induced degradation; higher = more compound-induced degradation of the degron-EGFP fusion; degrons are variants of IKZF1/3 zinc finger 2; compound dose not given here
Conditions: Jurkat, 18 h
[1] = compound: compound 19 (5-tert-butyl-thalidomide)
[2] = compound: compound 22 (5-morpholino-thalidomide)
[3] = compound: compound 33 (diphenyl IMiD analogue)
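Note: pooled lentiviral library of zinc finger degron-EGFP fusions in mCherry-positive Jurkat cells, FACS-sorted after compound exposure, with degron abundance counted by next-generation sequencing.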

| Sequence | log2 fold change of degron read counts [1] | log2 fold change of degron read counts [2] | log2 fold change of degron read counts [3] | log2 fold change of degron read counts (compound: thalidomide) |
| --- | --- | --- | --- | --- |
| FICPICGHFFTQKGNLLRHIKL [46F_47I_49P_50I_52G_53H_54F_55F_67L_, Q9UKT9] | -1.6 | -2.08 | -1.13 | -1.31 |
| LGCPICGFTCTQKGNLLRHIKL [46L_47G_49P_50I_52G_53F_54T_55C_67L_, Q9UKT9] | 3.65 | 2.87 | 1.97 | 1.36 |
| LECEICGFTCTQKGNLLRHIKL [46L_47E_49E_50I_52G_53F_54T_55C_67L_, Q9UKT9] | 0.26 | -0.872 | 1.66 | 2.87 |
| LYCPICGFTCTQKGNLLRHIKL [46L_47Y_49P_50I_52G_53F_54T_55C_67L_, Q9UKT9] | 3.6 | 3.63 | 2.97 | 2.63 |
| LWCPICGFTCTQKGNLLRHIKL [46L_47W_49P_50I_52G_53F_54T_55C_67L_, Q9UKT9] | 3.24 | 3.71 | 3.05 | 2.09 |
| LECPICGFTCTQKGNLLRHIKL [46L_47E_49P_50I_52G_53F_54T_55C_67L_, Q9UKT9] | 1.1 | 0.00767 | 2.64 | 3.38 |
| LQCNQCGFICTQKGNLLRHIKL [46L_47Q_49N_50Q_52G_53F_54I_55C_67L_, Q9UKT9] | -2.79 | -2.4 | -2.23 | -0.473 |
| FVCNQCGRTFTQKGNLLRHIKL [46F_47V_49N_50Q_52G_53R_54T_55F_67L_, Q9UKT9] | -2.81 | -2.9 | -2.85 | -2.6 |
| FACDQCGAIFTQKGNLLRHIKL [46F_47A_49D_50Q_52G_53A_54I_55F_67L_, Q9UKT9] | -1.3 | -2.79 | -2.17 | -2.61 |
| FECEICGHHFTQKGNLLRHIKL [46F_47E_49E_50I_52G_53H_54H_55F_67L_, Q9UKT9] | -3.57 | -3.77 | -3.12 | -3.14 |
| FWCPICGRHFTQKGNLLRHIKL [46F_47W_49P_50I_52G_53R_54H_55F_67L_, Q9UKT9] | 0.105 | 0.12 | -0.0382 | -0.795 |
| FTCNQCGANFTQKGNLLRHIKL [46F_47T_49N_50Q_52G_53A_54N_55F_67L_, Q9UKT9] | -2.31 | -1.9 | -1.02 | -1.51 |
| FCCEQCGAQFTQKGNLLRHIKL [46F_47C_49E_50Q_52G_53A_54Q_55F_67L_, Q9UKT9] | -0.606 | -1.61 | 0.54 | -0.701 |
| FFCDVCGAGFTQKGNLLRHIKL [46F_47F_49D_50V_52G_53A_54G_55F_67L_, Q9UKT9] | 2.13 | 0.815 | -0.261 | -2.07 |
| FICEICGRFFTQKGNLLRHIKL [46F_47I_49E_50I_52G_53R_54F_55F_67L_, Q9UKT9] | -1.91 | -1.81 | -0.249 | -0.59 |
| FRCNICGAFFTQKGNLLRHIKL [46F_47R_49N_50I_52G_53A_54F_55F_67L_, Q9UKT9] | -1.52 | -1.67 | -0.33 | 0.791 |
| FTCEQCGATFTQKGNLLRHIKL [46F_47T_49E_50Q_52G_53A_54T_55F_67L_, Q9UKT9] | -2.43 | -0.729 | 0.386 | 0.407 |

| Sequence | log2 fold change of degron read counts [1] | log2 fold change of degron read counts [2] | log2 fold change of degron read counts [3] | log2 fold change of degron read counts (compound: thalidomide) |
| --- | --- | --- | --- | --- |
| LDCPICGFTCTQKGNLLRHIKL [46L_47D_49P_50I_52G_53F_54T_55C_67L_, Q9UKT9] | 1.14 | 0.297 | 1.7 | 2.41 |
| LNCPICGFTCTQKGNLLRHIKL [46L_47N_49P_50I_52G_53F_54T_55C_67L_, Q9UKT9] | 2.24 | 1.48 | 1.4 | 1.99 |
| LCCPICGFTCTQKGNLLRHIKL [46L_47C_49P_50I_52G_53F_54T_55C_67L_, Q9UKT9] | 2.3 | 2.71 | 3.14 | 3.38 |
| FFCNQCGHLFTQKGNLLRHIKL [46F_47F_49N_50Q_52G_53H_54L_55F_67L_, Q9UKT9] | -1.66 | -2.07 | -1.87 | -1.3 |
| FSCDICGAAFTQKGNLLRHIKL [46F_47S_49D_50I_52G_53A_54A_55F_67L_, Q9UKT9] | 2.34 | 2.19 | 1.4 | 0.487 |
| FRCPICGAQFTQKGNLLRHIKL [46F_47R_49P_50I_52G_53A_54Q_55F_67L_, Q9UKT9] | -0.000477 | 0.626 | 1.17 | 1.41 |
| FSCPICGAQFTQKGNLLRHIKL [46F_47S_49P_50I_52G_53A_54Q_55F_67L_, Q9UKT9] | 2.37 | 2.25 | 1.87 | 1.54 |
| FACPICGAQFTQKGNLLRHIKL [46F_47A_49P_50I_52G_53A_54Q_55F_67L_, Q9UKT9] | 3.33 | 2.33 | 1.68 | 1.29 |
| FICPICGAQFTQKGNLLRHIKL [46F_47I_49P_50I_52G_53A_54Q_55F_67L_, Q9UKT9] | -0.147 | 2.86 | 2.84 | 2.97 |
| FFCPICGAQFTQKGNLLRHIKL [46F_47F_49P_50I_52G_53A_54Q_55F_67L_, Q9UKT9] | 3.07 | 3.66 | 2.49 | 1.8 |
| FVCPICGAQFTQKGNLLRHIKL [46F_47V_49P_50I_52G_53A_54Q_55F_67L_, Q9UKT9] | 0.269 | 3.03 | 2.65 | 2.8 |
| FKCPICGAQFTQKGNLLRHIKL [46F_47K_49P_50I_52G_53A_54Q_55F_67L_, Q9UKT9] | -0.0361 | -1.47 | -1.09 | 0.0895 |
| FWCPICGAQFTQKGNLLRHIKL [46F_47W_49P_50I_52G_53A_54Q_55F_67L_, Q9UKT9] | 3.01 | 3.69 | 2.52 | 1.76 |
| FYCPICGAQFTQKGNLLRHIKL [46F_47Y_49P_50I_52G_53A_54Q_55F_67L_, Q9UKT9] | 3.2 | 3.56 | 2.65 | 1.7 |
| FMCPICGAQFTQKGNLLRHIKL [46F_47M_49P_50I_52G_53A_54Q_55F_67L_, Q9UKT9] | 0.245 | 1.26 | 2.62 | 1.97 |
| FTCPICGAQFTQKGNLLRHIKL [46F_47T_49P_50I_52G_53A_54Q_55F_67L_, Q9UKT9] | 0.221 | 2.57 | 2.32 | 3.06 |
| FECPICGAQFTQKGNLLRHIKL [46F_47E_49P_50I_52G_53A_54Q_55F_67L_, Q9UKT9] | -0.254 | -0.469 | 2.11 | 2.88 |
